# Inconclusive results are not listed. Where a call stands in place of a potency, no number is given. The source made the active and inactive calls. Calls come from the whole dose curve.
# Experiment: Nuclear factor erythroid 2-related factor 2/antioxidant responsive element (Nrf2/ARE) small molecule agonists: luciferase reporter gene qHTS assay in human keratinocytes (AID 1919969); note: nearly all actives have a fitted effect of over 35% in size
# Potency is the fitted concentration of half-maximal effect.
row,Compound,Potency
1,CC#N,inactive
2,C1CCC2OC2C1 (configuration not stated),inactive
3,CCC(C)(C)C1CCC(=O)CC1,inactive
4,CC(C)C1CCC(O)CC1 (configuration not stated),inactive
5,NC(=O)c1ccccc1N,inactive
6,CCCc1ccccc1,inactive
7,COc1ccc2cc(C=O)ccc2c1,inactive
8,Cc1ncsc1CCO,inactive
9,OC/C=C/CO,inactive
10,Cc1ccc2n[nH]nc2c1,inactive
11,CCCCCCCCN(C)C,inactive
12,COc1cc(CCC(C)=O)ccc1O,inactive
13,N#C[C@@H]1C[C@@H]2C[C@@H]2N1C(=O)[C@@H](N)C12CC3CC(CC(O)(C3)C1)C2,inactive
14,CC(=O)CC(=O)Nc1ccc2[nH]c(=O)[nH]c2c1,inactive
15,NC(=O)Cc1cccc(C(=O)c2ccccc2)c1N,inactive
16,CC1=CC[C@@H](C(C)(C)O)CC1,inactive

row,Compound,Potency
1,CC1=NN(c2ccc(S(=O)(=O)O)cc2)C(=O)C1,inactive
2,Cc1cc(N)no1,inactive
3,Oc1c(Cl)ccc(Cl)c1Cl,inactive
4,O=S(O)CO,inactive
5,C=CC(=O)OCCOC(=O)C=C,68.6 µM (active)
6,CC1(C)O[C@H]2CC(=O)OC[C@]23[C@H]2CC[C@@]4(C)[C@H](c5ccoc5)OC(=O)[C@H]5O[C@]54[C@]2(C)C(=O)C[C@@H]13,inactive
7,FC(F)(F)/C(=N\OCC1OCCO1)c1ccc(Cl)cc1,inactive
8,c1ccc2c(c1)Oc1ccccc1S2,inactive
9,CCC(CO)CO,inactive
10,CCOC(=O)c1cccc(N)c1,inactive
11,c1ccc(CCCc2ccncc2)cc1,48.6 µM (active)
12,CC(C)CCCCCOC(=O)CCS,inactive
13,O=C1OCCO1,inactive
14,COC(=O)c1ccc([N+](=O)[O-])cc1,inactive
15,Cc1cccc(N(C)C(=S)Oc2ccc3ccccc3c2)c1,21.7 µM (active)
16,CC(=O)NCCO,inactive

# Reference: PubChem BioAssay (Tox21)
